{"source": "PubChem BioAssay (NCI)", "key": {"[1]": {"assay": "NCI Yeast Anticancer Drug Screen. Data for the rad52 strain (AID 147);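 also: 0% = growth of vehicle-treated control cultures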", "conditions": "S. cerevisiae rad52 mutant growth inhibition, hits give high values", "in_short": "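Here a repair-compromised yeast strain receives each compound; its growth is then quantified and normalised to vehicle-only controls.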"}, "[2]": {"assay": "NCI Yeast Anticancer Drug Screen. Data for the wt1 strain (AID 149);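 also: 0% = growth of vehicle-treated wt1 cultures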", "conditions": "S. cerevisiae wt1 strain (SPY 50644) growth inhibition, hits give high values", "in_short": "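Vehicle-normalised growth inhibition; strain wt1; compound exposure.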"}, "[3]": {"assay": "NCI Yeast Anticancer Drug Screen. Data for the rad50EPP+ strain (AID 151);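 also: 0% = growth of vehicle-treated control cultures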", "conditions": "S. cerevisiae rad50 mutant strain, hits give high values", "in_short": "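Read-out is yeast growth inhibition relative to vehicle; cells used were the rad50EPP+ strain.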"}, "[4]": {"assay": "NCI Yeast Anticancer Drug Screen. Data for the rad50 strain (AID 155);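 also: 0% = growth of vehicle-only cultures of the same strain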", "conditions": "S. cerevisiae rad50 strain growth inhibition, hits give high values", "in_short": "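A DNA repair-deficient yeast mutant serves as the test organism; compound-induced growth inhibition is calculated against vehicle-treated cells.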"}, "[5]": {"assay": "NCI Yeast Anticancer Drug Screen. Data for the mec2-1 strain (AID 157)", "conditions": "S. cerevisiae mec2-1 strain, hits give high values", "in_short": "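Using mec2-1 yeast: add compound, measure growth, express inhibition versus vehicle-treated cultures.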"}, "[6]": {"assay": "NCI Yeast Anticancer Drug Screen. Data for the rad14 strain (AID 159);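 also: 0% = growth of vehicle-treated control cultures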", "conditions": "S. cerevisiae rad14 strain growth inhibition, hits give high values", "in_short": "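Vehicle-treated cultures served as the baseline for growth inhibition of a DNA repair-mutant yeast strain exposed to each compound.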"}, "[7]": {"assay": "NCI Yeast Anticancer Drug Screen. Data for the sgs1 mgt1 strain (AID 161);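 also: 0% = growth of cultures given vehicle only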", "conditions": "S. cerevisiae sgs1 mgt1 strain, hits give high values", "in_short": "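Growth of a repair-deficient yeast mutant was monitored after compound treatment and expressed as inhibition relative to vehicle-treated cultures.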"}, "[8]": {"assay": "NCI Yeast Anticancer Drug Screen. Data for the CLN2oe strain (AID 163);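 also: 0% = growth of vehicle-only control cultures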", "conditions": "S. cerevisiae CLN2oe strain, hits give high values", "in_short": "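Whole-cell yeast growth assay. A strain engineered for altered cell-cycle control received compound, and inhibition relative to vehicle-treated cultures was recorded.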"}, "[9]": {"assay": "NCI Yeast Anticancer Drug Screen. Data for the cln2 rad14 strain (AID 165);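 also: 0% = growth equal to vehicle treated cultures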", "conditions": "S. cerevisiae cln2 rad14 strain, hits give high values", "in_short": "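Yeast strain cln2 rad14, bearing defects in cell cycle control and DNA repair, serves as the test system; values reflect growth inhibition compared with vehicle.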"}, "[10]": {"assay": "NCI Yeast Anticancer Drug Screen. Data for the bub3 strain (AID 167)", "conditions": "S. cerevisiae bub3 mutant strain, hits give high values", "in_short": "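Inhibition values come from growth of compound-treated mutant yeast normalised to vehicle-treated controls.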"}, "[11]": {"assay": "NCI Yeast Anticancer Drug Screen. Data for the wt2 strain (AID 169);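 also: 0% = growth of vehicle-treated yeast cultures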", "conditions": "S. cerevisiae wt2 strain growth inhibition, hits give high values", "in_short": "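Treated yeast vs. vehicle-treated yeast: growth inhibition determined.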"}, "[12]": {"assay": "NCI Yeast Anticancer Drug Screen. Data for the mlh1 strain (AID 171);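 also: 0% = growth of vehicle-treated control cultures of the same strain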", "conditions": "S. cerevisiae mlh1 strain growth inhibition, hits give high values", "in_short": "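A yeast strain with a defined genetic lesion serves as the test organism. Cultures receive compound or vehicle, and growth is measured.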"}, "[13]": {"assay": "NCI Yeast Anticancer Drug Screen. Data for the sgs1 strain (AID 173);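 also: 0% = growth of vehicle-only control cultures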", "conditions": "S. cerevisiae sgs1 mutant, hits give high values", "in_short": "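A genetically defined yeast mutant is incubated with the test compound, and its growth is compared to that of the same strain given vehicle.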"}, "[14]": {"assay": "NCI Yeast Anticancer Drug Screen. Data for the mlh1 rad18 strain (AID 175)", "conditions": "S. cerevisiae mlh1 rad18 strain growth inhibition, hits give high values", "in_short": "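Steps: expose repair-defective yeast to compound; measure growth; express inhibition against vehicle-treated controls.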"}, "[15]": {"assay": "NCI Yeast Anticancer Drug Screen. Data for the rad18 strain (AID 177)", "conditions": "S. cerevisiae rad18 mutant growth inhibition, hits give high values", "in_short": "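Measured value is growth inhibition of a yeast strain bearing a DNA repair alteration, referenced to vehicle-treated cells.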"}, "[16]": {"conditions": "at 5.0 µM (retest, dose inferred, filed as 0.5)"}, "[17]": {"conditions": "at 50.0 µM (retest, dose inferred, filed as 5.0)"}}, "note": "This is part of a sample that, as a whole, favours compounds with a hit. Of some 79,000 tested, about 15% had one in any assay. A number with no mark means an inactive call. Activity calls are given as the source filed them. Rule as the data show it: active = growth inhibition above about 70%; inactive = the rest.", "data": [{"compound": "O=C1CSC(=S)N1Cc1ccc(Cl)cc1Cl", "values": [{"measurement": "growth inhibition", "setting": "[1]; at 1.2 µM", "value": -4, "unit": "%"}, {"measurement": "growth inhibition", "setting": "[1]; at 3.7 µM", "value": 8, "unit": "%"}, {"measurement": "growth inhibition", "setting": "[1]; at 11.0 µM", "value": "98% (active)"}, {"measurement": "growth inhibition", "setting": "[1]; at 33.0 µM", "value": "99% (active)"}, {"measurement": "growth inhibition", "setting": "[1]; at 100.0 µM", "value": "98% (active)"}, {"measurement": "growth inhibition", "setting": "[2]; at 1.2 µM", "value": 1, "unit": "%"}, {"measurement": "growth inhibition", "setting": "[2]; at 3.7 µM", "value": 24, "unit": "%"}, {"measurement": "growth inhibition", "setting": "[2]; at 11.0 µM", "value": "99% (active)"}, {"measurement": "growth inhibition", "setting": "[2]; at 33.0 µM", "value": "99% (active)"}, {"measurement": "growth inhibition", "setting": "[2]; at 100.0 µM", "value": "97% (active)"}, {"measurement": "growth inhibition", "setting": "[3]; at 1.2 µM", "value": 12, "unit": "%"}, {"measurement": "growth inhibition", "setting": "[3]; at 3.7 µM", "value": "72% (active)"}, {"measurement": "growth inhibition", "setting": "[3]; at 11.0 µM", "value": "97% (active)"}, {"measurement": "growth inhibition", "setting": "[3]; at 33.0 µM", "value": "99% (active)"}, {"measurement": "growth inhibition", "setting": "[3]; at 100.0 µM", "value": "98% (active)"}, {"measurement": "growth inhibition", "setting": "[4]; at 1.2 µM", "value": -6, "unit": "%"}, {"measurement": "growth inhibition", "setting": "[4]; at 3.7 µM", "value": 26, "unit": "%"}, {"measurement": "growth inhibition", "setting": "[4]; [16]", "value": 29, "unit": "%"}, {"measurement": "growth inhibition", "setting": "[4]; at 11.0 µM", "value": "99% (active)"}, {"measurement": "growth inhibition", "setting": "[4]; at 33.0 µM", "value": "99% (active)"}, {"measurement": "growth inhibition", "setting": "[4]; [17]", "value": "98% (active)"}, {"measurement": "growth inhibition", "setting": "[4]; at 50.0 µM", "value": "99.1% (active)"}, {"measurement": "growth inhibition", "setting": "[4]; at 100.0 µM", "value": "98% (active)"}, {"measurement": "growth inhibition", "setting": "[5]; at 1.2 µM", "value": 1, "unit": "%"}, {"measurement": "growth inhibition", "setting": "[5]; at 3.7 µM", "value": -1, "unit": "%"}, {"measurement": "growth inhibition", "setting": "[5]; [16]", "value": 10, "unit": "%"}, {"measurement": "growth inhibition", "setting": "[5]; at 11.0 µM", "value": "93% (active)"}, {"measurement": "growth inhibition", "setting": "[5]; at 33.0 µM", "value": "99% (active)"}, {"measurement": "growth inhibition", "setting": "[5]; [17]", "value": "99% (active)"}, {"measurement": "growth inhibition", "setting": "[5]; at 50.0 µM", "value": "99.3% (active)"}, {"measurement": "growth inhibition", "setting": "[5]; at 100.0 µM", "value": "99% (active)"}, {"measurement": "growth inhibition", "setting": "[6]; at 1.2 µM", "value": 3, "unit": "%"}, {"measurement": "growth inhibition", "setting": "[6]; at 3.7 µM", "value": 20, "unit": "%"}, {"measurement": "growth inhibition", "setting": "[6]; at 11.0 µM", "value": "99% (active)"}, {"measurement": "growth inhibition", "setting": "[6]; at 33.0 µM", "value": "100% (active)"}, {"measurement": "growth inhibition", "setting": "[6]; at 100.0 µM", "value": "99% (active)"}, {"measurement": "growth inhibition", "setting": "[7]; [16]", "value": 41, "unit": "%"}, {"measurement": "growth inhibition", "setting": "[7]; [17]", "value": "99% (active)"}, {"measurement": "growth inhibition", "setting": "[7]; at 50.0 µM", "value": "99.4% (active)"}, {"measurement": "growth inhibition", "setting": "[8]; at 1.2 µM", "value": -10, "unit": "%"}, {"measurement": "growth inhibition", "setting": "[8]; at 3.7 µM", "value": -11, "unit": "%"}, {"measurement": "growth inhibition", "setting": "[8]; at 11.0 µM", "value": "96% (active)"}, {"measurement": "growth inhibition", "setting": "[8]; at 33.0 µM", "value": "99% (active)"}, {"measurement": "growth inhibition", "setting": "[8]; at 100.0 µM", "value": "98% (active)"}, {"measurement": "growth inhibition", "setting": "[9]; [16]", "value": 0, "unit": "%"}, {"measurement": "growth inhibition", "setting": "[9]; [17]", "value": "99% (active)"}, {"measurement": "growth inhibition", "setting": "[9]; at 50.0 µM", "value": "98.8% (active)"}, {"measurement": "growth inhibition", "setting": "[10]; at 1.2 µM", "value": -9, "unit": "%"}, {"measurement": "growth inhibition", "setting": "[10]; at 3.7 µM", "value": 15, "unit": "%"}, {"measurement": "growth inhibition", "setting": "[10]; [16]", "value": 14, "unit": "%"}, {"measurement": "growth inhibition", "setting": "[10]; at 11.0 µM", "value": "99% (active)"}, {"measurement": "growth inhibition", "setting": "[10]; at 33.0 µM", "value": "99% (active)"}, {"measurement": "growth inhibition", "setting": "[10]; [17]", "value": "98% (active)"}, {"measurement": "growth inhibition", "setting": "[10]; at 50.0 µM", "value": "99.3% (active)"}, {"measurement": "growth inhibition", "setting": "[10]; at 100.0 µM", "value": "99% (active)"}, {"measurement": "growth inhibition", "setting": "[11]; at 1.2 µM", "value": 12, "unit": "%"}, {"measurement": "growth inhibition", "setting": "[11]; at 3.7 µM", "value": 55, "unit": "%"}, {"measurement": "growth inhibition", "setting": "[11]; at 11.0 µM", "value": "100% (active)"}, {"measurement": "growth inhibition", "setting": "[11]; at 33.0 µM", "value": "100% (active)"}, {"measurement": "growth inhibition", "setting": "[11]; at 100.0 µM", "value": "99% (active)"}, {"measurement": "growth inhibition", "setting": "[12]; at 1.2 µM", "value": -13, "unit": "%"}, {"measurement": "growth inhibition", "setting": "[12]; at 3.7 µM", "value": 8, "unit": "%"}, {"measurement": "growth inhibition", "setting": "[12]; at 11.0 µM", "value": "99% (active)"}, {"measurement": "growth inhibition", "setting": "[12]; at 33.0 µM", "value": "99% (active)"}, {"measurement": "growth inhibition", "setting": "[12]; at 100.0 µM", "value": "99% (active)"}, {"measurement": "growth inhibition", "setting": "[13]; at 1.2 µM", "value": 2, "unit": "%"}, {"measurement": "growth inhibition", "setting": "[13]; at 3.7 µM", "value": 33, "unit": "%"}, {"measurement": "growth inhibition", "setting": "[13]; at 11.0 µM", "value": "99% (active)"}, {"measurement": "growth inhibition", "setting": "[13]; at 33.0 µM", "value": "99% (active)"}, {"measurement": "growth inhibition", "setting": "[13]; at 100.0 µM", "value": "99% (active)"}, {"measurement": "growth inhibition", "setting": "[14]; [16]", "value": 66, "unit": "%"}, {"measurement": "growth inhibition", "setting": "[14]; [17]", "value": "98% (active)"}, {"measurement": "growth inhibition", "setting": "[14]; at 50.0 µM", "value": "97% (active)"}, {"measurement": "growth inhibition", "setting": "[15]; at 1.2 µM", "value": -6, "unit": "%"}, {"measurement": "growth inhibition", "setting": "[15]; at 3.7 µM", "value": 27, "unit": "%"}, {"measurement": "growth inhibition", "setting": "[15]; at 11.0 µM", "value": "99% (active)"}, {"measurement": "growth inhibition", "setting": "[15]; at 33.0 µM", "value": "99% (active)"}, {"measurement": "growth inhibition", "setting": "[15]; at 100.0 µM", "value": "98% (active)"}]}]}
